Measured values from PubChem BioAssay (NCATS).
A number with no mark means an inactive call. Inconclusive results are not listed. A call without a number means that no potency is given here. Active and inactive are the calls of the source. Calls follow the shape of the dose curve; as a rule, active = well fitted curve in the direction sought with a large enough effect; inconclusive = small, poorly fitted or top-dose-only effect, or another doubt; inactive = no such curve, though single readings can be large; an effect the other way counts as inactive or inconclusive. Where a SMILES comes first, the peptide text is derived from it. [ ]: non-standard residue; d: D form. The star is where a group is joined. Dolaproine = CO[C@@H]([C@@H]1CCCN1)[C@@H](C)C(=O)O; Dil = CC[C@H](C)[C@H](NC)[C@@H](CC(=O)O)OC; Doe = c1ccc(C[C@H](N*)c2nccs2)cc1; Aib = CC(C)(N)C(=O)O

How the values were obtained:
[1] = test system: Zika virus NS2B-NS3 protease (linked construct); experiment: Primary screen NINDS Rhodamine qHTS for Zika virus inhibitors (AID 1347160); also: nearly all actives have a fitted effect of over 55% in size
How it was run: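 Each compound, titrated, sat 15 min with 25 nM linked protease before 1.5 microM Rhodamine110 substrate went in. Fluorescence gain over the next 15 min, in pH 8.0 Tris with Tween 20, gave Hill-fitted curves.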

[2] = biological target: Calcium and integrin-binding protein 1 (Homo sapiens) (UniProt Q99828); experiment: Primary qHTS for Identification of Calcium Integrin Binding Protein 1 (CIB1) Competitor (AID 1508620);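 also: GST tagged CIB1 binding a fluorescein labelled alphaIIb integrin peptide tracer; top concentration of the series differs between compounds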
Calcium and integrin-binding protein 1 (Homo sapiens), sequence (Q99828 whole entry, looked up): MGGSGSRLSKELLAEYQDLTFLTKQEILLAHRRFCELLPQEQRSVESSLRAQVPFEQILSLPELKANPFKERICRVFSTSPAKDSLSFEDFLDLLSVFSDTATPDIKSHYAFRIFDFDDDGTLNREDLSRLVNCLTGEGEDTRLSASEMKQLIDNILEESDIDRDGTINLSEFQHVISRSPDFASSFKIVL
How it was run: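 Fluorescence polarization competition: CIB1-GST (1 uM final) preincubated with compound 15 min at room temperature, then FITC-labeled alphaIIb peptide (100 nM final) added for another 15 min. Polarization read at Ex 480/Em 540.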

[3] = biological target: Glutathione peroxidase 1 (Homo sapiens) (UniProt P07203); experiment: Primary qHTS Assay for Inhibitors of Recombinant Selenoprotein Glutathione Peroxidase 1 (GPX1) (AID 1845191); also: nearly all actives have a fitted effect of over 65% in size
Glutathione peroxidase 1 (Homo sapiens), sequence (P07203 whole entry, looked up): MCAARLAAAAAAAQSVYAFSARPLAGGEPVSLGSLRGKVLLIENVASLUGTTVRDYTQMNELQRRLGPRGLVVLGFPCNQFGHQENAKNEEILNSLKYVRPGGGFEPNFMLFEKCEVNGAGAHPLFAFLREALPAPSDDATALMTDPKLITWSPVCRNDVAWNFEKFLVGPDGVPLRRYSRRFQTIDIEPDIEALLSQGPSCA
How it was run: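 GPX1 10 nM, GR 100 nM, GSH 1 mM, NADPH 0.5 mM, CHP 0.5 mM (final). 30-min cpd preincubation, RT. Ex340/Em450 read t=0, t=15 min.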

[4] = biological target: Luciferin 4-monooxygenase (Photinus pyralis) (UniProt P08659); experiment: Primary firefly luciferase (FLuc) qHTS assay for identification of artifact compounds. (AID 1845220); settings: outcome: dose series up to 54.1 µM unless noted; also: nearly all actives have a fitted effect of over 60% in size
How it was run: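 In this counter-screen for luciferase artifacts, test compounds met substrate (10 uM each luciferin and ATP) before 10 nM enzyme started the reaction. Light output was measured 5 min later.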

[5] = test system: Nanoluciferase (engineered Oplophorus gracilirostris luciferase); experiment: Primary Nanoluciferase (NLuc) qHTS assay for identification of artifact compounds. (AID 1845222);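 also: NLuc secreted into diluted conditioned medium of S16 cells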
How it was run: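 Using secreted nanoluciferase in S16 culture medium (0.22 um filtered, 1:55 dilution), compounds were preincubated 15 min at RT. Signal was generated with Nano-Glo reagent (1:100) over 5 min.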

[6] = Primary redox qHTS assay for identification of artifact compounds. (AID 1845223)
How it was run: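 Redox-cycling detection via DTT (250 uM final) oxidation coupled to Amplex Red (25 uM)/HRP (250 mU/mL) in HBSS. 15 min preincubation plus 30 min after DTT, room temperature. Ex/Em 525/598 nm; 4-parameter Hill fit against DMSO and 10 uM DA3003.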

HaCat = experiment: Cytotoxic Profiling of Annotated Libraries Using Quantitative High-Throughput Screening (AID 1296008); settings: Five cell lines viability, CellTiter-Glo ATP luminescence, 48-72 h; max response: stronger effect = lower value; also: nearly all actives have a fitted effect of over 60% in size; also: potency is read from the fitted curve at half-maximal effect
How it was run: (§1)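 Compounds were pin-transferred onto cells and incubated 48 or 72 hr at 37 degree Celsius, 95% humidity. CellTiter-Glo was added, plates sat 10 min at room temperature, then ATP-coupled luminescence was imaged as the viability read-out.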

NIH3T3 = experiment: as above; settings: Five cell lines viability, CellTiter-Glo ATP luminescence, 48-72 h; max response: stronger effect = lower value
How it was run: as §1

C33A = experiment: Primary qHTS to identify gynecologic anti-cancer compounds using libraries of approved drugs and bioactive compounds (AID 1345084); settings: Gynecologic cancer cell panel viability, ATPlite luminescence, 48 h; series mostly up to 57.5 µM; also: nearly all actives have a fitted effect of over 55% in size; also: potency is read from the fitted curve at half-maximal effect
How it was run: (§2)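 In this quantitative HTS, cell killing is estimated from loss of ATP-dependent luciferase light. Cells see five compound concentrations over a 48 h exposure.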

CAOV3 = experiment: as above; settings: Gynecologic cancer cell panel viability, ATPlite luminescence, 48 h; series mostly up to 57.5 µM
How it was run: as §2

CASKI = experiment: as above; settings: Gynecologic cancer cell panel viability, ATPlite luminescence, 48 h; series mostly up to 57.5 µM
How it was run: as §2

Es-2 = experiment: as above; settings: Gynecologic cancer cell panel viability, ATPlite luminescence, 48 h; series mostly up to 57.5 µM
How it was run: as §2

Hek293T = experiment: as above; settings: Gynecologic cancer cell panel viability, ATPlite luminescence, 48 h, control line for the selectivity index; series mostly up to 57.5 µM
How it was run: as §2

JEG-3 = experiment: as above; settings: Gynecologic cancer cell panel viability, ATPlite luminescence, 48 h; series mostly up to 57.5 µM
How it was run: as §2

OV90 = experiment: as above; settings: Gynecologic cancer cell panel viability, ATPlite luminescence, 48 h; series mostly up to 57.5 µM
How it was run: as §2

PA-1 = experiment: as above; settings: Gynecologic cancer cell panel viability, ATPlite luminescence, 48 h; series mostly up to 57.5 µM
How it was run: as §2

Tov-21-G = experiment: as above; settings: Gynecologic cancer cell panel viability, ATPlite luminescence, 48 h; series mostly up to 57.5 µM
How it was run: as §2

Tov112D = experiment: as above; settings: Gynecologic cancer cell panel viability, ATPlite luminescence, 48 h; series mostly up to 57.5 µM
How it was run: as §2

[7] = biological target: Phospholipid hydroperoxide glutathione peroxidase GPX4 (Homo sapiens) (UniProt P36969); experiment: Primary qHTS Assay for Inhibitors of Recombinant Selenoprotein Glutathione Peroxidase 4 (GPX4) (AID 1845192); also: nearly all actives have a fitted effect of over 65% in size
Phospholipid hydroperoxide glutathione peroxidase GPX4 (Homo sapiens), sequence (P36969 whole entry, looked up): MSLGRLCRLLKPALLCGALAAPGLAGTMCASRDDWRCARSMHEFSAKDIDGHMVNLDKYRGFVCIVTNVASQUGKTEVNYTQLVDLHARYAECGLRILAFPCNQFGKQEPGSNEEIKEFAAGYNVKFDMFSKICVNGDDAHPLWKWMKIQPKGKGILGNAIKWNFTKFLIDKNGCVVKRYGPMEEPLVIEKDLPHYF
How it was run: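 qHTS, GR-coupled: GPX4 200 nM + cpd 30 min RT → GSH 1 mM, NADPH 0.5 mM, GR 100 nM → CHP 0.5 mM start; fluor 340/450 at t0 and t15 min; no-enzyme wells as control.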

[8] = Primary fluorescence-based thiol-reactive (MSTI) qHTS assay for identification of artifact compounds. (AID 1845221); also: nearly all actives have a fitted effect of over 65% in size; also: potency is read from the fitted curve at half-maximal effect
How it was run: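 One-hour, room-temperature, dark incubation of compound with 4 uM MSTI in PBS (pH 7.4, 2% DMSO) precedes a fluorescence read at 525 nm excitation, 598 nm emission; Hill-equation fitting yields concentration-response values.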

CCC1CN2CCC3(C(=O)Nc4cccc(O)c43)C2CC1/C(=C/OC)C(=O)OC (centres undefined)
Potency [1]: inactive
Potency [2]: inactive
Potency [3]: inactive
outcome [4]: inactive
Potency [5]: inactive
Potency [6]: inactive
outcome (HaCat): inactive
max response (NIH3T3): 4.67%
Potency (C33A): inactive
Potency (CAOV3): inactive
Potency (CASKI): inactive
Potency (Es-2): inactive
Potency (Hek293T): inactive
Potency (JEG-3): inactive
Potency (OV90): inactive
Potency (PA-1): inactive
Potency (Tov-21-G): inactive
Potency (Tov112D): inactive

C[C@H]1CN(CC[C@H](O)C2CCCCC2)CC[C@@]1(C)c1cccc(O)c1
Potency [1]: inactive
Potency [2]: inactive
Potency [3]: inactive
Potency [7]: inactive
outcome [4]: inactive
Potency [5]: inactive
Potency [6]: inactive
max response (HaCat): 3.77%
max response (NIH3T3): -4.6%
Potency (C33A): inactive
Potency (CAOV3): inactive
Potency (CASKI): inactive
Potency (Es-2): inactive
Potency (Hek293T): inactive
Potency (JEG-3): inactive
Potency (OV90): inactive
Potency (PA-1): inactive
Potency (Tov-21-G): inactive
Potency (Tov112D): inactive

Clc1ccc([C@]23CNC[C@H]2C3)cc1Cl
Potency [1]: inactive
Potency [2]: inactive
Potency [3]: inactive
Potency [7]: inactive
outcome [4]: inactive
Potency [8]: inactive
Potency [5]: inactive
Potency [6]: inactive
outcome (HaCat): inactive
max response (NIH3T3): 1.31%
Potency (C33A): inactive
Potency (CAOV3): inactive
Potency (CASKI): inactive
Potency (Es-2): inactive
Potency (Hek293T): inactive
Potency (JEG-3): inactive
Potency (OV90): inactive
Potency (PA-1): inactive
Potency (Tov-21-G): inactive
Potency (Tov112D): inactive

CCCCCn1cc(C(=O)Oc2cccc3cccnc23)c2ccccc21
Potency [1]: inactive
Potency [2]: inactive
Potency [3]: inactive
Potency [7]: inactive
outcome [4]: inactive
Potency [8]: inactive
Potency [5]: inactive
Potency [6]: inactive
max response (HaCat): 2.86%
max response (NIH3T3): -5.3%
Potency (C33A): inactive
Potency (CAOV3): inactive
Potency (CASKI): inactive
Potency (Es-2): inactive
Potency (Hek293T): inactive
Potency (JEG-3): inactive
Potency (OV90): inactive
Potency (PA-1): inactive
Potency (Tov-21-G): inactive
Potency (Tov112D): inactive

CC1(C)C(=O)N(c2ccc(C#N)c(C(F)(F)F)c2)C(=S)N1c1ccc(C(N)=O)c(F)c1
Potency [1]: inactive
Potency [2]: inactive
Potency [7]: inactive
outcome [4]: inactive
Potency [8]: inactive
Potency [5]: inactive
Potency [6]: inactive
outcome (HaCat): inactive
max response (NIH3T3): 0.467%
Potency (C33A): inactive
Potency (CASKI): inactive
Potency (Es-2): inactive
Potency (Hek293T): inactive
Potency (JEG-3): inactive
Potency (OV90): inactive
Potency (PA-1): inactive
Potency (Tov-21-G): inactive
Potency (Tov112D): inactive

NCCCCCNC1(c2ccccc2)CCCCC1
Potency [1]: inactive
Potency [3]: inactive
Potency [7]: inactive
outcome [4]: inactive
Potency [8]: inactive
Potency [5]: inactive
Potency [6]: inactive
outcome (HaCat): inactive
max response (NIH3T3): -1.15%
Potency (C33A): inactive
Potency (CAOV3): inactive
Potency (CASKI): inactive
Potency (Es-2): inactive
Potency (Hek293T): inactive
Potency (JEG-3): inactive
Potency (OV90): inactive
Potency (PA-1): inactive
Potency (Tov-21-G): inactive
Potency (Tov112D): inactive

C[C@]12CC[C@@H](O[C@@H]3O[C@H](CO)[C@@H](O)[C@H](O)[C@H]3O)C[C@@]1(O)CCC1C2CC[C@]2(C)[C@@H](C3=CC(=O)OC3)CC[C@]12O (some centres undefined)
Potency [1]: inactive
Potency [2]: inactive
Potency [7]: inactive
outcome [4]: inactive
Potency [5]: inactive
Potency [6]: inactive
Potency (HaCat): 1 µM (active)
outcome (NIH3T3): inactive
Potency (C33A): 0.199 µM (active)
Potency (CAOV3): 0.501 µM (active)
Potency (Es-2): 0.355 µM (active)
Potency (Hek293T): 0.199 µM (active)
Potency (OV90): 1.12 µM (active)
Potency (PA-1): 0.355 µM (active)
Potency (Tov-21-G): 0.178 µM (active)
Potency (Tov112D): 0.112 µM (active)

C#CC1(O)CCC2C3CCC4=CC(=O)CCC4=C3C=CC21C (centres undefined)
Potency [1]: inactive
Potency [2]: inactive
Potency [3]: inactive
outcome [4]: inactive
Potency [8]: inactive
Potency [5]: inactive
Potency [6]: inactive
outcome (HaCat): inactive
Potency (C33A): inactive
Potency (CAOV3): inactive
Potency (CASKI): inactive
Potency (Es-2): inactive
Potency (Hek293T): inactive
Potency (JEG-3): inactive
Potency (OV90): inactive
Potency (PA-1): 11.2 µM (active)
Potency (Tov-21-G): inactive
Potency (Tov112D): inactive

C[C@@H]1CCC2[C@@H](C)C(=O)OC3O[C@@]4(C)CCC1[C@]32OO4 (some centres undefined)
Potency [1]: inactive
Potency [7]: inactive
outcome [4]: inactive
Potency [8]: inactive
Potency [5]: inactive
Potency [6]: inactive
max response (HaCat): -1.21%
max response (NIH3T3): -13.5%
Potency (C33A): inactive
Potency (CAOV3): inactive
Potency (CASKI): inactive
Potency (Es-2): inactive
Potency (Hek293T): inactive
Potency (JEG-3): inactive
Potency (OV90): inactive
Potency (PA-1): inactive
Potency (Tov-21-G): inactive
Potency (Tov112D): inactive

CC(=O)O[C@H]1C[C@@H](C)O[C@H]2O[C@@H]3CC4CC[C@@H]5C(CC[C@]6(C)[C@@H](C7=CC(=O)OC7)CC[C@]56O)[C@@]4(C=O)C[C@H]3O[C@]21O (some centres undefined)
Potency [1]: inactive
Potency [2]: inactive
Potency [3]: inactive
outcome [4]: inactive
Potency [5]: inactive
Potency (HaCat): 0.172 µM (active)
Potency (C33A): 0.1 µM (active)
Potency (CAOV3): 0.282 µM (active)
Potency (CASKI): 0.562 µM (active)
Potency (Es-2): 0.126 µM (active)
Potency (Hek293T): 0.158 µM (active)
Potency (OV90): 0.562 µM (active)
Potency (PA-1): 0.126 µM (active)
Potency (Tov-21-G): 0.1 µM (active)
Potency (Tov112D): 0.1 µM (active)

C=C1C(=O)O[C@@H]2[C@H]3C(=C)[C@@H](O)C[C@H]3C(=C)C[C@@H](O)[C@@H]12
Potency [2]: inactive
Potency [3]: inactive
Potency [7]: inactive
outcome [4]: inactive
Potency [8]: 5.32 µM (active)
Potency [5]: inactive
Potency [6]: inactive
max response (HaCat): -4.6%
Potency (C33A): inactive
Potency (CAOV3): inactive
Potency (CASKI): inactive
Potency (Es-2): inactive
Potency (Hek293T): inactive
Potency (JEG-3): inactive
Potency (OV90): inactive
Potency (PA-1): inactive
Potency (Tov112D): inactive

CC[C@H](C)[C@@H]([C@@H](CC(=O)N1CCC[C@H]1[C@H](OC)[C@@H](C)C(=O)N[C@@H](Cc1ccccc1)c1nccs1)OC)N(C)C(=O)[C@@H](NC(=O)C(C)(C)N)C(C)C (H-[Aib]V[Dil][Dolaproine]-Doe)
Potency [1]: inactive
Potency [2]: inactive
Potency [3]: inactive
Potency [7]: inactive
outcome [4]: inactive
Potency [8]: inactive
Potency [5]: inactive
outcome (HaCat): inactive
max response (NIH3T3): -54.1%
Potency (CAOV3): inactive
Potency (Hek293T): inactive
